Bioassay records (PubChem)
D2 ag-1 = D2 dopamine receptor (human) agonism; activation, % at 2 µM; 340,000 tested, 0.53% active; HEK293 T-REx D2 cells, calcium flux agonist mode;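 active = activation over 3 SD above normal in the single-dose calcium agonist read, cut at about 30% in these data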; also: 0% is about no effect
Target sequence (P14416 whole entry, looked up): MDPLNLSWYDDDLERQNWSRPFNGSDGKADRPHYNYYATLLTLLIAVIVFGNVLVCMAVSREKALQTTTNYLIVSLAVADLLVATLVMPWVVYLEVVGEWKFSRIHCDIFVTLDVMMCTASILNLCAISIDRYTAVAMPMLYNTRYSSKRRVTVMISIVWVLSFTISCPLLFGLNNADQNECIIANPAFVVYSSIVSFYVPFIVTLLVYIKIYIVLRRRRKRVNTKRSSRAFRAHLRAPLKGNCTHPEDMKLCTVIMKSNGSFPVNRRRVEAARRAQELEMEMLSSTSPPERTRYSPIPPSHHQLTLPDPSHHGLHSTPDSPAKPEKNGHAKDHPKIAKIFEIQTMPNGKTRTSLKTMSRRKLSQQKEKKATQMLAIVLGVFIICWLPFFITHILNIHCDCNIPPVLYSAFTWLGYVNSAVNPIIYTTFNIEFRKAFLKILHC
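Agonism scored from kinetic calcium signal (1 read/sec, 180 s) following compound pin transfer, after a 10 s baseline. Cells: HEK293 Trex line expressing inducible D2 receptor coupled to calcium, dye-loaded after overnight culture at 30 C.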
D2 PAM-1 = positive allosteric modulators of human D2 dopamine receptor | P14416 | DiscoveRx D2 beta-arrestin cells, luminescence, 90 min; 100% = 57 uM dopamine signal | potentiation, % (no concentration beside the values) | 360,000 tested, 0.23% active; in the data active = potentiation above about 50%; inconclusive = mostly about 30% to 49%
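D2 cells co-treated with compound plus 50 nM dopamine (EC20) for 90 min at 37 deg C to detect potentiation. Beta-arrestin recruitment was read as enzyme-fragment luminescence after 1 h at ambient temperature. Full response was set by 57 uM dopamine.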
D2 ag-2 = human D2 receptor agonism in beta-arrestin assay; P14416; DiscoveRx PathHunter D2 beta-arrestin, luminescence, 90 min; 100% = 57 uM dopamine signal; activation, % (no concentration beside the values); 360,000 tested, 0.084% active; in the data active = activation above about 40%; inconclusive = between about 15% and that limit
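Agonist mode: compounds alone added to overnight-plated D2 PathHunter cells for 90 min at 37 C, with 57 uM final dopamine (EC100) defining full response. Beta-arrestin recruitment detected by chemiluminescent reagent, read after 1 h at ambient temperature.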
D2 antagonist = D2 dopamine receptor (human) antagonism. HEK293 TREx D2 cells, calcium flux, dopamine EC80. inhibition, % at 10 µM. 340,000 tested, 2% active; in the data active = inhibition above about 30%; inactive = below that, where a call was filed; also: 0% is about no effect
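Calcium mobilization kinetics were recorded at 1 s intervals in tetracycline-induced HEK293 T-REx D2 cells, first for 180 s after compound addition and then 180 s after EC80 dopamine.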
D2 PAM-2 = D2 dopamine receptor (human) potentiation | HEK293 T-REx D2, calcium flux, EC20 dopamine potentiation | 340,000 tested, 0.34% active | potentiation, % at 10 µM;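 active = potentiation over 3 SD above the plate norm, cut at about 30% in these data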; also: 0% is about no effect
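Potentiation of an EC20 dopamine calcium response measured kinetically over 180 s, after a preceding 180 s compound-only read flagging agonists. Cells: inducible Hek293 Trex D2 line, 4000/well, cultured overnight at 30 C before dye loading.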
D3 arrestin ag = confirmation of human D3 dopamine receptor agonists, beta-arrestin | 2,300 tested, 4% active | Potency, µM (series often up to 76.9 µM), without a hit: at the top dose activation, usual class: activators | DiscoveRx D3 beta-arrestin cells, luminescence, 90 min | shares compounds with D2 ag-1;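 also: potency is read from the fitted curve at half-maximal effect; 100% = dopamine control response; nearly all actives have a fitted effect of over 70% in size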
D2 ag-3 = activates human D2 dopamine receptor in D3 counterscreen; AID 720507; Potency, µM (series often up to 76.9 µM), for the others: at the top dose activation, most hits filed as activators; shares compounds with D2 ag-1; 2,300 tested, 5.9% active; DiscoveRx PathHunter D2 beta-arrestin, luminescence, 90 min; response scale: percent relative to full dopamine signal; also: potency is read from the fitted curve at half-maximal effect; % of control where 0% means no effect; nearly all actives have a fitted effect of over 70% in size
The depositor's hits bear a star; ? = inconclusive; . = not tested or not shown. The list is not random: actives were taken first. Their share in the collection is about 2.4%. Unless noted, calls follow the shape of the dose curve; as a rule, active = well fitted activation curve with a large enough effect; inconclusive = small, poorly fitted or top-dose-only effect; inactive = flat fitted curve, though single readings scatter.

SMILES | D2 ag-1 | D2 PAM-1 | D2 ag-2 | D2 antagonist | D2 PAM-2 | D3 arrestin ag | D2 ag-3
N#CCC(=O)NCCCc1ccccc1 | 41* | -4 | -4 | 6 | -5 | -6% | -5%
Cc1[nH]nc2nc(SCC(=O)NCCC3=CCCCC3)n(-c3ccc(Br)cc3)c(=N)c12 | 41* | -1 | 7 | -16 | -24 | 9% | 0%
C[C@H](CO)N1C[C@H](C)[C@@H](CN(C)Cc2ccc(Cl)c(Cl)c2)OCc2cnnn2CCCC1=O | . | 3 | -8 | . | . | . | .
CC(C)OC(=O)c1ccc(N2CCN(c3ccc(F)cc3)CC2)nc1 | -1 | -5 | 5 | -7 | -1 | . | .
CCOc1ccc(C(=O)Nc2ccc(OCc3cc(=O)n4cccc(C)c4n3)cc2)cc1 | 1 | . | . | . | 9 | . | .
C=CCc1ccccc1OCC(O)CN1CCN(c2ccccc2)CC1 (stereo not drawn) | -4 | . | . | . | -22 | . | .
Nc1nc(CN2CCN(c3ccccn3)CC2)nc(Nc2ccc(Cl)cc2)n1 | 90* | 56* | 41* | 74* | -28 | -3% | 18µM*
CC1(C(=O)NS(=O)(=O)c2ccc(F)cc2F)CCN1C(=O)C1CCCCC1 (stereo not drawn) | . | -6 | -4 | . | . | . | .
CCCc1ccc(OCC(O)CN2CCN(c3ccccc3)CC2)cc1 (stereo not drawn) | 62* | -7 | ? | 69* | -26 | -6% | ?
COc1ccc(-c2noc(CCC(=O)NCCN3CCN(c4ccccc4F)CC3)n2)cc1 | 41* | -32 | -1 | 65* | -27 | -1% | 18%
O=C(CSc1nnc(Cc2ccccc2)n1-c1ccc(Cl)cc1)N1CCOCC1 | 40* | -8 | 0 | -4 | 2 | 2% | -1%
CCOc1ccc(NC(=O)CN(C)C(=O)CCC2CCCCC2)cc1OCC | -1 | -16 | 2 | 12 | 6 | -4% | 1%
N#Cc1c(/N=C\c2ccc(O)c([N+](=O)[O-])c2)sc2c1CCCC2 | 67* | 20 | ? | 18 | -23 | ? | 13%
COc1ccc(OCCOC(=O)c2cc(S(=O)(=O)N3CCOCC3)c(Cl)cc2Cl)cc1 | 1 | ? | 5 | 5 | 7 | . | .
Cc1cc(C(=O)COc2ccc(C#N)cc2)c(C)n1CC1CCCO1 (stereo not drawn) | . | -3 | 1 | . | . | . | .
Nc1ncc(S(=O)(=O)c2ccc([N+](=O)[O-])cc2)s1 | . | 7 | ? | . | . | . | .
Cc1cccc(NC(=O)CSc2nc(=O)n(CCN3CCOCC3)c3c2CCC3)c1C | -1 | . | . | . | 0 | . | .
Cc1ncsc1CCOC(=O)c1ccc(N2CCOCC2)c([N+](=O)[O-])c1 | 2 | -8 | 1 | 28 | 15 | ? | ?
CCCCN1CCc2c(c3ccccc3n2Cc2ccccc2)C1 | 1 | -23 | -1 | -5 | -25 | . | .
N#C/C(=N\Nc1ccccc1)C(N)=S | 1 | -29 | -11 | 4 | -1 | -10% | -19%
COc1ccccc1C(=O)N(Cc1nc(-c2ccc(Cl)cc2)no1)C(C)C | 51* | -3 | 3 | -5 | -17 | -1% | 19%
O=C(COc1ccccc1)NCC(c1ccco1)N1CCN(c2ccccc2)CC1 (stereo not drawn) | 1 | -4 | -1 | -11 | 7 | 1% | 12%
CCN(CC)CC(O)Cn1c(-c2ccccc2Cl)nc2ccccc21 (stereo not drawn) | 45* | -19 | -2 | -10 | 1 | 3% | -2%
O=C(NCc1ccc(F)cc1)C(=O)Nc1ccc2nc3n(c(=O)c2c1)CCCCC3 | 0 | . | . | . | 3 | . | .
Cc1ccc(C)c(N/C(N)=N/c2nc(C)cc(C)n2)c1 | 56* | -26 | -8 | 22 | -19 | -2% | 16%
SMILES | D2 ag-1 | D2 PAM-1 | D2 ag-2 | D2 antagonist | D2 PAM-2 | D3 arrestin ag | D2 ag-3
COc1ccccc1CNCC(=O)Nc1cc(S(=O)(=O)N2CCOCC2)ccc1Cl | 19 | -4 | 7 | 85* | -11 | 19% | ?
Cc1cc(=O)oc2cc(OC(C)C(=O)Nc3nccs3)ccc12 (stereo not drawn) | . | -1 | -3 | . | . | -3% | -5%
CSc1nsc(SC)c1-c1ccc(Cl)cc1 | . | -6 | -4 | . | . | . | .
O=S(=O)(NC1CCN(S(=O)(=O)c2c(F)cccc2F)C1)c1ccc2c(c1)OCCO2 (stereo not drawn) | 0 | . | . | -9 | -2 | 13% | 10%
O=C(CN1CCN(c2ccc([N+](=O)[O-])cc2Cl)CC1)N1CCOCC1 | 0 | 1 | -1 | -9 | -4 | . | .
COc1cccc(C(NC(C)=O)c2nc(-c3ccc(OC)nc3)cs2)c1 (stereo not drawn) | . | -9 | 3 | . | . | . | .
C=CCN1C2CCCC1CC(NC(=S)Nc1ccc(Cl)cc1)C2 (stereo not drawn) | . | -17 | 0 | . | . | . | .
O=C(NCCN1CCN(c2ccccc2)CC1)c1cccc(Br)c1 | 89* | -2 | 8 | 78* | -33 | 25% | 20%
c1cnc(N2CCN(Cc3ccc4c(c3)OCO4)CC2)cn1 | 80* | ? | 44* | 90* | -23 | ? | ?
O=C(/C=C/c1ccco1)Nc1sc2c(c1C(=O)O)CCC2 | -1 | -8 | -2 | -5 | -4 | . | .
COc1cccc(OC)c1C(=O)Nc1ccccc1C(=O)N1CCCC1 | 1 | 6 | 0 | -1 | 2 | . | .
Nc1nc(CN2CCN(c3ccc(F)cc3)CC2)nc(N2CCCc3ccccc32)n1 | 60* | -9 | 11 | 54* | -29 | 9% | 24%
O=C(Cn1ccc2ccccc2c1=O)N1CCN(Cc2ccc3c(c2)OCO3)CC1 | 30* | -4 | -4 | 0 | -9 | 3% | 9%
O=C(/C=C/c1cccc(C(F)(F)F)c1)NNC(=O)c1ccncc1 | 0 | -69 | -5 | 5 | -6 | -11% | -7%
O=S(=O)(c1ccc(OCC(O)CN2CCC(Cc3ccccc3)CC2)cc1)N1CCOCC1 (stereo not drawn) | 63* | -16 | 7 | 27 | -23 | -4% | 20%
Cc1nnc(SC(C)C(=O)Nc2ccc3ccccc3c2)[nH]c1=O (stereo not drawn) | -3 | 2 | 0 | -8 | . | . | .
CCOc1ccc(C(=O)N/N=C(\c2ccccc2)c2ccccn2)cc1 | -1 | -28 | -4 | 21 | 5 | -23% | -11%
CCNC(=O)C(=O)Nc1ccc([N+](=O)[O-])cc1 | 25 | -10 | -1 | -23 | -9 | -1% | -1%
